Here are results for four compounds from PubChem BioAssay (NCATS).

Molecules are shown by their SMILES. Results filed as inconclusive are left out. A call without a number means that no potency is given here. Calls of active or inactive are those of the source. Unless noted, the call rests on the fitted dose curve; in most records, active means well fitted curve in the direction sought with a large enough effect; inconclusive means small, poorly fitted or top-dose-only effect, or another doubt; inactive means no such curve, though single readings can be large; an effect the other way counts as inactive or inconclusive.

For test [1], the target named is Rap guanine nucleotide exchange factor 3 (Homo sapiens) (UniProt O95398). Briefly: Counterscreen qHTS for antagonist of cAMP-regulated guanine nucleotide exchange factor 3 (EPAC1) (AID 1645888).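 Further: fluorescence loss as bound BODIPY-GDP is released from Rap1B.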 A digest of the protocol:
(§1)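 Rap1B–BODIPY-GDP (250 nM) with 50 uM GDP; compounds pin-transferred to 9.74 nM–152 uM final (activator) or from 7.32 nM upwards (inhibitor). Fluorescence Ex/Em 480/540 nm read at 5 and 30 min, then after adding cAMP or buffer, at room temperature.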

The target is the same in test [2]. Nature of the test: Counterscreen qHTS for agonist of cAMP-regulated guanine nucleotide exchange factor 3 (EPAC1) (AID 1645889). Further: nearly all actives have a fitted effect of over 40% in size. In a few lines: as §1
Test [3] can be described thus: NCATS anti-infectives library activity on the primary C. elegans qHTS viability assay (AID 1745855; calls by dose curve; further: potency means the concentration at half of the fitted maximal effect). Particulars: C. elegans worm area imaging, day 7. A digest of the protocol: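 Viability is taken from GFP fluorescence of PE254-GFP-FLuc C. elegans imaged by laser cytometry over 7 days. Ten L1 worms per well grow at 21 °C on TOP10 E. coli capsules with titrated compound; levamisole marks toxicity.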

Rap guanine nucleotide exchange factor 3 (Homo sapiens), sequence (O95398 whole entry, looked up): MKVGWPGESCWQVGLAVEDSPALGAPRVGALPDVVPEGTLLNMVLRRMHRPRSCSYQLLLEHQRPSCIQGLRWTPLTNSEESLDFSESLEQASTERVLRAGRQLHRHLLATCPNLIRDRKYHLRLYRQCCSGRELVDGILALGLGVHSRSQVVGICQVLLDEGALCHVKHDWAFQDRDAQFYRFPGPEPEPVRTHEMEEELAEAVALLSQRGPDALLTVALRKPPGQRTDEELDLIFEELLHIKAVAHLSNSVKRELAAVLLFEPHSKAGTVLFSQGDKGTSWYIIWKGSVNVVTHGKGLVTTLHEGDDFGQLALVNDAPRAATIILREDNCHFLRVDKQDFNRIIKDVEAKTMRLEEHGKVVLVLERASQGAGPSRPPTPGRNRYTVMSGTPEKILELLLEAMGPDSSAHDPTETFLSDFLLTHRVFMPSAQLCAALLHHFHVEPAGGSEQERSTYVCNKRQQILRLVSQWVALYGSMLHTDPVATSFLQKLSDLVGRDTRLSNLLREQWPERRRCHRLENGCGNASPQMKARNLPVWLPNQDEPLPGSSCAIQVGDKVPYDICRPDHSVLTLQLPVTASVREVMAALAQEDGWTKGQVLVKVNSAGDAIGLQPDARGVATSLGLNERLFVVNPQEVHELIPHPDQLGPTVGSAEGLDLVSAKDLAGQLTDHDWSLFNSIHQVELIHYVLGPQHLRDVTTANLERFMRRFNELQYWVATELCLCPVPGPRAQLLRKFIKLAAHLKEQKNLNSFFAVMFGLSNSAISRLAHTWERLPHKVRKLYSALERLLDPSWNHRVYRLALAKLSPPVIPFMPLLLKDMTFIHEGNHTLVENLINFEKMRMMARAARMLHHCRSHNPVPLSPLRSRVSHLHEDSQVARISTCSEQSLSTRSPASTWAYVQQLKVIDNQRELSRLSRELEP

Take `Cn1cc(C2=C(c3ccc(Cl)cc3Cl)C(=O)NC2=O)c2ccccc21`: the compound was called inactive in test [1].

Regarding `O=C1C(SCCO)=C(SCCO)C(=O)c2ccccc21`, in test [1], the compound was classed as inactive.

On to `N#C/C(=C\c1ccc(O)c(O)c1)C(=O)c1ccc(O)c(O)c1`, for which the result in test [2] was inactive.

For `CC[C@@H](C)[C@H]1O[C@]2(CC[C@@H]1C)C[C@@H]1C[C@@H](C/C=C(\C)[C@@H](O[C@H]3C[C@H](OC)[C@@H](O[C@H]4C[C@H](OC)[C@@H](O)[C@H](C)O4)[C@H](C)O3)[C@@H](C)/C=C/C=C3\CO[C@@H]4[C@H](O)C(C)=C[C@@H](C(=O)O1)[C@]34O)O2`, in test [3], the Potency is 5.8 nM (active).
